Counter-ions that a name gives are not always drawn. ± gives the standard deviation of the averaged measurements. Whole data set: some 1,600 compounds, median “mitochondrial oxygen consumption rate normalised to cell number, Z score over the library” near 0.065, cut for the lowest 2% near -2.2. The list comes from a sample in which the lowest values are over-represented; it also holds similar structures and randomly drawn compounds.
tested on: FaDu; assay: mitochondrial oxygen consumption rate normalised to cell number, Z score over the library; higher = higher oxygen consumption (negative = OCR reduction); conditions: treatment time 24 h; assay medium: 5 mM galactose, 5 mM pyruvate, 4 mM glutamine; 10 µM
Protocol: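 Primary screen: FaDu cells were incubated 24 h with Pharmakon 1600 / TDI oncology set compounds at 2 or 10 uM. Mitochondrial-specific OCR (basal minus 2 uM antimycin A) was measured on a Seahorse XF96 in assay medium with 5 mM galactose, 5 mM pyruvate and 4 mM glutamine, then corrected for Hoechst cell number and expressed as a Z score […]. Compounds that cut cell number by >66% were excluded. Two repeats.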

Structure (SMILES) | mitochondrial oxygen consumption rate normalised
CNC(=O)c1cc(Oc2ccc(NC(=O)Nc3ccc(Cl)c(C(F)(F)F)c3)cc2)ccn1 | -2.31 ± 0.25
C#C[C@]1(OC(C)=O)CC[C@H]2[C@@H]3CCC4=CC(=NO)CC[C@@H]4[C@H]3CC[C@@]21CC (mixture of isomers) | 1.1 ± 0.091
CC(C)(C)CC(=O)OCC(=O)[C@@]1(O)CC[C@H]2[C@@H]3CCC4=CC(=O)C=C[C@]4(C)[C@H]3[C@@H](O)C[C@@]21C | -0.63 ± 0.68
COc1cc([C@@H]2c3cc4c(cc3[C@@H](O[C@@H]3O[C@@H]5CO[C@@H](C)O[C@H]5[C@H](O)[C@H]3O)[C@H]3COC(=O)[C@H]23)OCO4)cc(OC)c1O | -1.53 ± 0.61
COc1cc([C@@H]2c3cc4c(cc3[C@@H](O[C@@H]3O[C@@H]5CO[C@@H](C)O[C@H]5[C@H](O)[C@H]3O)[C@H]3COC(=O)[C@H]23)OCO4)cc(OC)c1O [Etoposide] | -0.0499 ± 0.023
COc1cc([C@@H]2c3cc4c(cc3[C@@H](O[C@@H]3O[C@@H]5CO[C@@H](c6cccs6)O[C@H]5[C@H](O)[C@H]3O)[C@H]3COC(=O)[C@H]23)OCO4)cc(OC)c1O | -3.75 ± 0.66
Nc1c2ccccc2nc2ccccc12 | -1.9 ± 0.35
Nc1ccc2cc3ccc(N)cc3nc2c1 | -2.55 ± 0.27
Cc1ccc2c(Br)cc(Br)c(OC(=O)c3ccccc3)c2n1 | -2.31 ± 0.47
O=C(OOC(=O)c1ccccc1)c1ccccc1 | 0.517 ± 0.52
O=C(Oc1cccc2cccnc12)c1ccccc1 | -0.0234 ± 0.66
CCCCCCCCCCCCCCCC[N+](C)(C)CCN(Cc1ccc(OC)cc1)c1ncccn1 | -2.13 ± 0.31
CO/N=C1\C[C@]2(C[C@@H]3C[C@@H](C/C=C(\C)C[C@@H](C)/C=C/C=C4\CO[C@@H]5[C@H](O)C(C)=C[C@@H](C(=O)O3)[C@]45O)O2)O[C@H](/C(C)=C/C(C)C)[C@H]1C | -0.513 ± 0.34
Cc1cccc(C)c1NC(=O)c1ccccc1C(=O)O | -0.418 ± 1.1
CCCCC(CC)CCC(CC(C)C)OS(=O)(=O)O (configuration not stated) | 0.745 ± 1.4
O.O.O=C([O-])CN(CCN(CC(=O)[O-])CC(=O)O)CC(=O)O.[Na+].[Na+] | 1.52 ± 0.75
CC1(C)S[C@@H]2[C@H](NC(=O)Cc3ccccc3)C(=O)N2[C@H]1C(=O)O | -0.601 ± 0.075
COC(=O)Nc1nc2cc(C(=O)c3ccc(F)cc3)ccc2[nH]1 | 0.265 ± 0.4
CC(C)(C)NC[C@H](O)c1ccc(O)c(CO)c1 | 0.0168 ± 0.31
C[n+]1c2cc(N)ccc2cc2ccc(N)cc21 | -4.5 ± 0.35
C=CCCCCCCCCC(=O)O | 1.2 ± 0.61
Cc1c(C)c2c(c(C)c1O)CCC(C)(CCCC(C)CCCC(C)CCCC(C)C)O2 (stereo not drawn) [alpha-TOCHOPHEROL] | -0.681 ± 0.38

Structure (SMILES) | mitochondrial oxygen consumption rate normalised
CC(=O)OCC(=O)[C@@]12OC(C)(C)O[C@@H]1C[C@H]1[C@@H]3C[C@H](F)C4=CC(=O)C=C[C@]4(C)[C@@]3(F)[C@@H](O)C[C@@]12C | 0.605 ± 0.52
CN[C@H]1CC[C@@H](c2ccc(Cl)c(Cl)c2)c2ccccc21 | -0.618 ± 0.057
OC[C@H]1O[C@@H](n2cnc3c2N=CNC[C@H]3O)C[C@@H]1O [Pentostatin] | 0.38 ± 0.31
C[C@@H]1O[C@@H]1P(=O)(O)O | 0.794 ± 0.12
C=CCNC(N)=S | 0.218 ± 1.4
Oc1c(Br)cc(Br)c2cccnc12 | -1.77 ± 0.19
CCOc1ccc2nc3cc(N)ccc3c(N)c2c1 | -3.35 ± 0.25
CCOc1ccc2nc(S(N)(=O)=O)sc2c1 | -0.459 ± 0.36
CN(Cc1cc(Br)cc(Br)c1N)C1CCCCC1 | 0.728 ± 0.24
NNCCc1ccccc1 | -0.3 ± 0.16
CO[C@H]1/C=C/O[C@@]2(C)Oc3c(C)c(O)c4c(O)c(c5c(nc6cc(C)ccn65)c4c3C2=O)NC(=O)/C(C)=C\C=C\[C@H](C)[C@H](O)[C@@H](C)[C@@H](O)[C@@H](C)[C@H](OC(C)=O)[C@@H]1C | 0.795 ± 0.38
Cc1ccc(Nc2nccc(N(C)c3ccc4c(C)n(C)nc4c3)n2)cc1S(N)(=O)=O [Pazopanib HCl] | -0.379 ± 0.45
OCC(S)CS (configuration not stated) | -0.239 ± 0.68
N=C(N)c1ccc(OCCCCCOc2ccc(C(=N)N)cc2)cc1 | -3.01 ± 0.078
CCCCOc1ccc(C(=O)CCN2CCCCC2)cc1 | -0.0802 ± 0.69
N=C(N)c1ccc(N=NNc2ccc(C(=N)N)cc2)cc1 | -0.185 ± 0.46
CC1CCN(CCCC(=O)c2ccc(F)cc2)CC1 | -0.602 ± 0.36
CCCCC/C=C/CCC(=O)N[C@H]1[C@H](Oc2c3cc4cc2Oc2ccc(cc2Cl)[C@@H](O[C@@H]2O[C@H](CO)[C@@H](O)[C@H](O)[C@H]2NC(C)=O)[C@@H]2NC(=O)[C@H](NC(=O)[C@@H]4NC(=O)[C@H]4NC(=O)C(Cc5ccc(c(Cl)c5)O3)NC(=O)[C@H](N)c3ccc(O)c(c3)Oc3cc(O)cc4c3)c3ccc(O)c(c3)-c3c(OC4O[C@H](CO)[C@@H](O)[C@H](O)[C@@H]4O)cc(O)cc3[C@@H](C(=O)O)NC2=O)O[C@H](CO)[C@@H](O)[C@@H]1O (some centres not stated) [TEICOPLANIN [A(2-1) shown]] | 1.41 ± 0.64
COCCCOc1cc(C[C@@H](C[C@H](N)[C@@H](O)C[C@H](C(=O)NCC(C)(C)C(N)=O)C(C)C)C(C)C)ccc1OC | 0.624 ± 0.066
Nc1ncnc2c1ncn2[C@@H]1O[C@H](CO)[C@@H](O)[C@@H]1O | 0.868 ± 0.46
Cc1ccccc1N1C(=O)c2cc(S(N)(=O)=O)c(Cl)cc2NC1C (configuration not stated) | 0.24 ± 0.2
CCCSc1ccc2[nH]c(NC(=O)OC)nc2c1 | 0.883 ± 0.12

Structure (SMILES) | mitochondrial oxygen consumption rate normalised
O=C1c2c(O)cc(CO)cc2C(OC2OC(CO)C(O)C(O)C2O)c2cccc(OC3OC(CO)C(O)C(O)C3O)c21 (configuration not stated) [CASANTHRANOL [cascaroside A shown]] | -0.942 ± 0.28
C[C@H](Cn1cnc2c(N)ncnc21)OCP(=O)(O)O | 0.449 ± 0.26
CCC1=C(C)CN(C(=O)NCCc2ccc(S(=O)(=O)NC(=O)N[C@H]3CC[C@H](C)CC3)cc2)C1=O | 0.0168 ± 0.78
Cc1c(-c2cnccn2)ssc1=S | -0.416 ± 0.25
Cc1nccnc1N1CCCCC1 | 0.47 ± 0.26
CC(=O)NC(Cc1ccccc1)C(=O)O (configuration not stated) | 0.121 ± 0.33
C[Se]CC[C@H](N)C(=O)O | 0.623 ± 0.23
CC(=O)OCC(=O)[C@@]1(O)[C@H](OC(C)=O)C[C@H]2[C@@H]3CCC4=CC(=O)C=C[C@]4(C)[C@@]3(F)[C@@H](O)C[C@@]21C | 0.894 ± 0.33
CS(=O)(=O)CCNCc1ccc(-c2ccc3ncnc(Nc4ccc(OCc5cccc(F)c5)c(Cl)c4)c3c2)o1 [Lapatinib Ditosylate] | -0.0282 ± 1.2
O.O.O.O.O=C([O-])CC(O)(CC(=O)[O-])C(=O)[O-].[Li+].[Li+].[Li+] | -0.228 ± 1.6
CC1(C)[C@H](C(=O)O)N2C(=O)C[C@H]2S1(=O)=O | 0.32 ± 0.83
CCCCCCc1ccc(O)cc1O | 0.48 ± 0.24
Nc1c2c(nc3ccccc13)CCCC2 | 1.05 ± 0.93
CCCCCCc1ccc(O)cc1O.Nc1c2ccccc2nc2ccccc12 | -2.93 ± 0.2
O=C(O)c1cc(-c2ccccc2)nc2ccccc12 | 0.349 ± 0.05
O=C(Nc1cc(Cl)cc(Cl)c1O)c1c(O)c(Cl)cc(Cl)c1Cl | 1.06 ± 0.89
Oc1c(Cl)cc(Cl)cc1Sc1cc(Cl)cc(Cl)c1O | 6.804 ± 0.06
Oc1c(Cl)cc(Cl)c(Cl)c1Cc1c(O)c(Cl)cc(Cl)c1Cl | -6.031 ± 0.028
O=C(NCc1ccccc1)OCCO | 1.42 ± 0.86
CCCCC(CC)COc1ccc(-c2nc(-c3ccc(OC)cc3)nc(-c3ccc(OCC(CC)CCCC)cc3O)n2)c(O)c1 (configuration not stated) | 0.282 ± 0.45
Cc1ccccc1OCC(O)CO (configuration not stated) | -0.432 ± 0.61
O=C1C(O)=C(O)C(=O)C(O)=C1O | 0.611 ± 0.72

Structure (SMILES) | mitochondrial oxygen consumption rate normalised
Cc1oc(=O)oc1CN1CCN(c2cc3c(cc2F)c(=O)c(C(=O)O)c2n3C(C)S2)CC1 (configuration not stated) | 0.0314 ± 0.4
NC(=O)CCCCC1CCSS1 (configuration not stated) | 1.43 ± 0.3
CCN[C@@H]1C[C@H](N)[C@@H](O[C@H]2OC(CN)=CC[C@H]2N)[C@H](O)[C@H]1O[C@H]1OC[C@](C)(O)[C@H](NC)[C@H]1O | 1.16 ± 0.38
O=C1/C(=C/c2cccs2)CCC/C1=C\c1cccs1 | 0.0645 ± 0.73
CC(C)n1c(/C=C/C(O)CC(O)CC(=O)O)c(-c2ccc(F)cc2)c2ccccc21 (configuration not stated) | -1.03 ± 0.072
CC(=O)[C@@]1(O)CC[C@H]2[C@@H]3C=C(Cl)C4=CC(=O)[C@@H]5C[C@@H]5[C@]4(C)[C@H]3CC[C@@]21C | -0.129 ± 1.6
Cc1cc(/C=C/c2ccc3cc(N(C)C)ccc3[n+]2C)c(C)n1-c1ccccc1 | -5.57 ± 0.19
COc1cc2/c(=N/c3ccc(Br)cc3F)nc[nH]c2cc1OCC1CCN(C)CC1 [vandetanib] | 0.909 ± 1.7
CCN(CC)C(=O)c1cccnc1 | -0.362 ± 0.74
OCc1ccccc1O[C@@H]1O[C@H](CO)[C@@H](O)[C@H](O)[C@H]1O | 0.956 ± 0.64
O=C(c1ccc(OCCN2CCCCC2)cc1)c1c(-c2ccc(O)cc2)sc2cc(O)ccc12 | -0.0851 ± 0.4
O=C(c1ccc(OCCN2CCCCC2)cc1)c1c(-c2ccc(O)cc2)sc2cc(O)ccc12 [Raloxifene HCl] | -0.567 ± 1.1
COc1ccc(-n2nc(CCC(=O)N(C)O)cc2-c2ccc(Cl)cc2)cc1 | -0.88 ± 0.44
FC(F)(Cl)C(F)(F)Cl | 0.262 ± 0.59
CC12CCC(CC1=O)C2(C)C (configuration not stated) | 0.477 ± 0.051
C/C(=C\c1csc(C)n1)[C@@H]1C[C@@H]2O[C@]2(C)CCC[C@H](C)[C@H](O)[C@@H](C)C(=O)C(C)(C)[C@@H](O)CC(=O)N1 [Ixabepilone] | -0.637 ± 0.14
OC[C@H]1O[C@@H](O[C@@H]2[C@@H](CO)OC(O)(CO)[C@H]2O)[C@H](O)[C@@H](O)[C@H]1O (mixture of isomers) | 1.09 ± 0.68
CN(C)CC(c1ccc(O)cc1)C1(O)CCCCC1 (configuration not stated) | 0.524 ± 0.65
S=C=Nc1ccc(N=C=S)cc1 | 0.759 ± 0.026
CC(=O)O[C@H]1C(=O)[C@@]2(C)[C@H]([C@H](OC(=O)c3ccccc3)[C@]3(O)C[C@H](OC(=O)[C@H](O)[C@@H](NC(=O)c4ccccc4)c4ccccc4)C(C)=C1C3(C)C)[C@]1(OC(C)=O)CO[C@@H]1C[C@@H]2O | 0.221 ± 0.61
CC(=O)O[C@H]1C(=O)[C@@]2(C)[C@H]([C@H](OC(=O)c3ccccc3)[C@]3(O)C[C@H](OC(=O)[C@H](O)[C@@H](NC(=O)c4ccccc4)c4ccccc4)C(C)=C1C3(C)C)[C@]1(OC(C)=O)CO[C@@H]1C[C@@H]2O [Paclitaxel] | -0.326 ± 0.26
